40 compounds from PubChem BioAssay (EPA / NIEHS) can be followed below.

Activity calls are given as the source filed them. The calls were made as follows: active = hit-call score of the fitted dose curve at least 0.9, where 1 is the maximum; inactive = score below 0.9.

Sequence of Myc proto-oncogene protein (Homo sapiens) (P01106 whole entry, looked up): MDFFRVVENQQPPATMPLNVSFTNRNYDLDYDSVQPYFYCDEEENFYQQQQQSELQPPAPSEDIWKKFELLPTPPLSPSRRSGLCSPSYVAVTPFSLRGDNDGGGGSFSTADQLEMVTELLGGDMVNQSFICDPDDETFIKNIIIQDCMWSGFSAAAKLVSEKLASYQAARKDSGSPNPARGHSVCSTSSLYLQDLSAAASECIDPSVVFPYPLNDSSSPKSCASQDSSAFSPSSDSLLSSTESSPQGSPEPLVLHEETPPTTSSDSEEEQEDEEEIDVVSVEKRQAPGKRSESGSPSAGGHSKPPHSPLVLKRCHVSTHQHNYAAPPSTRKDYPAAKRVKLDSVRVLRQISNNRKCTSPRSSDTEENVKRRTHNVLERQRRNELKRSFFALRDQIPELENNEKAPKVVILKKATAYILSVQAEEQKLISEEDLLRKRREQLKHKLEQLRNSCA

The target in the test is Myc proto-oncogene protein (Homo sapiens) (UniProt P01106). In words: ATG_Myc_CIS: Attagene CIS-FACTORIAL HepG2 Assay for human Myelocytomatosis (Myc) Proto-Oncogene Transcription Factor (AID 2282990). To be noted: HepG2, Attagene cis-reporter transcription factor activity; actives raise or lower the signal. On the procedure:
ATG_CIS is a cell-based, multiplexed-readout assay that uses HepG2, a human liver cell line, with measurements taken at 24 hours after chemical dosing in a 24-well plate.ATG_Myc_CIS is one of 52 assay component(s) measured or calculated from the ATG_CIS assay. It is designed to make measurements of mRNA induction, a form of inducible reporter, as detected with fluorescence intensity signals by Reverse transcription polymerase chain reaction (RT-PCR) and Capillary electrophoresis technology.Data from the assay component ATG_Myc_CIS was analyzed into 1 assay endpoint. This assay endpoint, ATG_Myc_CIS, was analyzed with bidirectional fitting relative to DMSO as the negative control and baseline of activity. Using a type of inducible reporter, measures of mRNA for gain or loss-of-signal activity can be used to understand the reporter gene at the transcription factor-level as they relate to the gene MYC. Furthermore, this assay endpoint can be referred to as a primary readout, because this assay has produced multiple assay endpoints where this one serves a reporter gene function. To generalize the intended target to other relatable targets, this assay endpoint is annotated to the dna binding intended target family, where the subfamily is basic helix-loop-helix leucine zipper.
Human liver HepG2 cells are transiently transfected with multiple reporter transcription units (MRTUs) in 6-well plates using FuGene 6 reagent (Roche; 3 ml FuGene/1 mg DNA). The MRTU constructs are regulated by a cis-regulating element (promoter). […] A major difference between the CIS and TRANS system is that in CIS activities of endogenous TFs are measured, whereas the TRANS assay evaluates changes in activities of exogenous, chimeric NR-Gal4 proteins. […] At the end of 24 hour incubation, total RNA was isolated using TriZol reagent (Invitrogen). The isolated RNA is then reverse-transcribed using oligo(dT) primer and Mo-MLV reverse transcriptase (Invitrogen) with DNAse I (Ambion) treatment for 30 min. The one-tenth of the produced cDNA was amplified by PCR using Taq DNA polymerase (Invitrogen) and two reporter sequence-specific primers. The PCR products were fluorescently labeled by primer extension with 6-arboxyfluorescein (6-FAM) 5'-labeled reporter sequence-specific primer (2 min at 95 C, 20 s at 68 C and 10 min at 72 C) and these products were digested with 5U of HpaI (New England Biolabs) for 2h at 37 C. The fragments were purified using Qiaquick PCR columns (Qiagen), analyzed on an ABI 3130xL genetic analyzer (Applied Biosystems) with peak positions identified by using a set of X-rhodamine (ROX)-labeled MapMarker1000 molecular weight standards (BioVentures). The raw capillary electrophoresis data was processed using Attagraph software (Attagene).
As for `COc1ccc(OC)cc1`, the compound was called inactive. As to `C1CCCNCC1`, the compound was called inactive. Regarding `CC(C)C(=O)c1ccccc1`, the outcome was inactive. Same read-out and setting: with `CC/C=C\CCOC(C)OCC` (stereo not given) the entry was “inactive”; with `CCCC[N+](C)(CCCC)CCCC`, “inactive”. For `C=CC(C)CCCC(C)(C)O` (stereo not given), the result was inactive. On to `C1COCO1`, for which the call was inactive. Take `CCC(=O)OC/C=C(\C)CCC=C(C)C`: the compound was classed as inactive. On to `CCCCCCCCCCCCOCCOS(=O)(=O)O`, for which the compound was called inactive. In the case of `OCC=Cc1ccccc1`, the call was inactive. Same read-out and setting: then `CCOC(=O)C=Cc1ccccc1`, with “inactive”. For `Cc1ccccc1S`, the AC50 was 45 µM (active). Consider `C[C@H](CCC(=O)O)[C@H]1CC[C@H]2[C@@H]3CC[C@@H]4C[C@H](O)CC[C@]4(C)[C@H]3CC[C@]12C`, for which the AC50 was 156 µM (active). In the case of `CCCc1ccc(O)cc1`, the result was inactive. `O=C(O)CS`: the result was inactive.

Turning to `CC(O)COCC(C)O` (stereo not given), the result was inactive. As for `CC(C)(CO)CO`, the result was inactive. Take `Cc1cc(O)c2c(c1)C(=O)c1cc(O)cc(O)c1C2=O`: the compound was called inactive. Same read-out and setting: with `CCCCC1CCCCC(=O)O1` (stereo not given) the entry was “inactive”; with `CCc1cccc(O)c1`, “inactive”; with `CC1=CC(O)CC(C)(C)C1` (stereo not given), “inactive”. Regarding `C=COCC1CCC(COC=C)CC1` (stereo not given), the compound was classed as inactive. With `COc1cc(OC)c2ccc(=O)oc2c1`, the outcome was inactive. In the case of `CC/C(=C(\c1ccccc1)c1ccc(OCCN(C)C)cc1)c1ccccc1`, the compound was called inactive.

Consider `C=CC(=O)OCCCCCC`, for which the result was inactive.

As for `[Cu+]`, the call was inactive.

For `CN(C)C`, the compound was classed as inactive. Consider `CN(C)C(=O)Nc1ccccc1`, for which the compound was called inactive.

With `CCCCOCCOCCOCCO`, the outcome was inactive. As for `C=CCOCC(O)CO` (stereo not given), the AC50 is 137 µM (active). On to `COC(=O)c1ccc(C(=O)OC)cc1`, for which the compound was classed as inactive. With `O=C(O)c1ccc(C(=O)O)c(C(=O)O)c1`, the compound was classed as inactive. Take `CCCCCCCCCCCCCCCCCC(=O)OCCCCCCCCCCCCCC(C)C`: the call was inactive.

As for `CCCc1ccc(N)cc1`, the result was inactive. With `O=[N+]([O-])c1cc(N(CCO)CCO)ccc1NCCO`, the compound was classed as inactive.

Consider `CCC(C)(CCCC(C)C)OC(C)=O` (stereo not given), for which the result was inactive. Take `CCC(=O)OC(C)(C)C1CC=C(C)CC1` (stereo not given): the call was inactive. For `CC(C)OB(OC(C)C)OC(C)C`, the result was inactive. On the same count and under the same terms, with `CCOC(=O)CCCCCCCCC(=O)OCC` the entry was “inactive”.

On to `CCCC(O)C(CC)CO` (stereo not given), for which the compound was classed as inactive.

A word on the AC50: it is the concentration at which the activity in the assay is half-maximal.
